Experimental data published in PubChem BioAssay (EPA / NIEHS).
Activity calls are given as the source filed them. How the source made its calls: active means hit-call score of the fitted dose curve at least 0.9, where 1 is the maximum; inactive means score below 0.9.

What was measured:
[1] = APR_HepG2_CellCycleArrest_24hr: Apredica 24-hour HepG2 Assay for Cell Cycle Arrest (AID 2282905); settings: imaging, actives raise or lower the signal;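 further: cell cycle arrest scored as ratio of 2N to 4N nuclear DNA content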
In short: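 Readout: Hoechst 33342 nuclear DNA content by high-content fluorescent imaging, six images/well, 20x. Human HepG2 liver cells, 24 hr compound exposure, 0.39–200 uM, final DMSO 0.5% v/v. Gain or loss fitted relative to DMSO baseline.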

[2] = APR_HepG2_NuclearSize_24hr: Apredica 24-hour HepG2 Assay for Nuclear Size (AID 2282907); settings: high-content imaging, actives raise or lower the signal
In short: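 Read-out: nuclear diameter from Hoechst 33342 (2 ug/mL) imaging of fixed HepG2 cells, 20x, six fields/well. Compounds ran at 0.39–200 uM for 24 hr, 0.5% DMSO final. Gain or loss was fitted bidirectionally relative to the DMSO baseline.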

[3] = APR_HepG2_CellLoss_24hr: Apredica 24-hour HepG2 Assay for Cell Loss (AID 2282908); settings: high-content imaging;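 on AC50: fit in both directions so a hit may be cell loss or gain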
In short: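 Read-out: Hoechst 33342-stained nuclei counted by automated fluorescence imaging after formaldehyde fixation and Triton permeabilization. Ten concentrations, 0.39 to 200 uM, duplicate wells, 0.5% DMSO final. Gain or loss of signal fitted relative to DMSO baseline.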

[4] = APR_HepG2_MicrotubuleCSK_24hr: Apredica 24-hour HepG2 Assay for Microtubule CSK Stabilty (AID 2282909); settings: HepG2 microtubule cytoskeleton imaging, actives raise or lower the signal
In short: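 Read-out: alpha-tubulin immunofluorescence intensity by automated high-content imaging of fixed HepG2 cells after 24 h compound treatment. Ten concentrations, 0.39 to 200 uM, in duplicate; DMSO 0.5% v/v. Taxol positive control; DMSO-normalized bidirectional curve fitting.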

[5] = APR_HepG2_MitoticArrest_24hr: Apredica 24-hour HepG2 Assay for Mitotic Arrest (AID 2282910); settings: high-content imaging, actives raise or lower the signal
In short: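 HepG2, 24 hr dosing, 0.39–200 uM, 0.5% DMSO final. Formaldehyde-fixed, Triton-permeabilised, anti-phospho-histone H3 plus Hoechst. ArrayScan imaging at 20x; bidirectional fit vs DMSO baseline.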

[6] = APR_HepG2_MitoMembPot_24hr: Apredica 24-hour HepG2 Assay for Mitochondrial Membrane Potential (AID 2282911); settings: imaging, actives raise or lower the signal
In short: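 Mitochondrial membrane potential imaged via MitoTracker Red CMXRos (250 nM, 30 min pre-fixation) in fixed HepG2 cells with Hoechst nuclear identification. Ten concentrations 0.39–200 uM, 24 h treatment, 0.5% DMSO; CCCP as positive control.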

[7] = APR_HepG2_MitoMass_24hr: Apredica 24-hour HepG2 Assay for Mitochondrial Mass (AID 2282912); settings: high-content imaging, actives raise or lower the signal
In short: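 HepG2, 24 hr dosing, 10 concentrations 0.39–200 uM in duplicate, DMSO 0.5% final. MitoTracker Red CMXRos 250 nM, 30 min pre-fix; 3.7% formaldehyde fix. Imaging-based fluorescence intensity; gain/loss fit vs DMSO baseline.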

[8] = APR_HepG2_p53Act_24hr: Apredica 24-hour HepG2 Assay for p53 Activation (AID 2282913); settings: high-content imaging, actives raise or lower the signal;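 further: p53 protein immunofluorescence averaged per cell in HepG2 with Hoechst nuclei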
In short: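 Fluorescence imaging of formaldehyde-fixed HepG2 cells labelled for p53 and with Hoechst, 24 h after dosing (0.39–200 uM, duplicate wells, 0.5% v/v DMSO). Signal fitted in both directions relative to DMSO.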

[9] = APR_HepG2_CellCycleArrest_72hr: Apredica 72-hour HepG2 Assay for Cell Cycle Arrest (AID 2282914); settings: high-content imaging, actives raise or lower the signal
In short: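 Read-out: nuclear DNA content from Hoechst 33342 high-content imaging (20x, six fields/well) after 3.7% formaldehyde fixation, fitted bidirectionally against DMSO. Treatment was 72 h in HepG2, ten concentrations 0.39–200 uM, duplicate, 0.5% DMSO.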

[10] = APR_HepG2_CellLoss_72hr: Apredica 72-hour HepG2 Assay for Cell Loss (AID 2282915); settings: high-content imaging
In short: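 HepG2 cells exposed 72 h to compound at 0.39–200 uM (10 concentrations, duplicate) in 0.5% DMSO. Fixed with 3.7% formaldehyde and Hoechst 33342-stained. Imaged at 20x; nuclear count gives cell number, fitted bidirectionally versus DMSO.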

[11] = APR_HepG2_P-H2AX_72hr: Apredica 72-hour HepG2 Assay for H2AX Phosphorylation (AID 2282916); settings: imaging, actives raise or lower the signal;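 further: phospho-histone H2A.x immunostain intensity per cell marking DNA damage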
In short: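 Readout: phospho-H2A.x immunofluorescence (FITC secondary) plus Hoechst nuclear stain, high-content imaging at 20x, six fields/well. HepG2, 72 hr compound exposure, 0.39–200 uM, final DMSO 0.5% v/v. Gain or loss fitted relative to DMSO baseline.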

[12] = APR_HepG2_MitoMembPot_72hr: Apredica 72-hour HepG2 Assay for Mitochondrial Membrane Potential (AID 2282917); settings: imaging, actives raise or lower the signal
In short: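 HepG2 cells dosed 72 hr with compound at 0.39–200 uM in duplicate, 0.5% v/v DMSO final. Mitochondria stained with 250 nM MitoTracker Red CMXRos for 30 min before formaldehyde fixation, imaged by high-content fluorescence; bidirectional fit versus DMSO.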

[13] = APR_HepG2_MitoticArrest_72hr: Apredica 72-hour HepG2 Assay for Mitotic Arrest (AID 2282918); settings: high-content imaging, actives raise or lower the signal
In short: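 High-content imaging of fixed human HepG2 cells after 72 h compound exposure (0.39–200 uM, duplicates, 0.5% DMSO); mitotic arrest scored from phospho-histone H3 and nuclear Hoechst staining relative to DMSO.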

[14] = APR_HepG2_MicrotubuleCSK_72hr: Apredica 72-hour HepG2 Assay for Microtubule CSK Stabilty (AID 2282919); settings: HepG2 microtubule cytoskeleton, high-content imaging, actives raise or lower the signal
In short: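 HepG2, 72 hr cmpd exposure, 0.39–200 uM (10 pts, duplicate), 0.5% DMSO. 3.7% formaldehyde fix, 0.5% Triton perm, anti-alpha-tubulin/Cy5 plus Hoechst. HCS fluorescence intensity; bidirectional fit vs DMSO baseline; taxol as positive control.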

[15] = APR_HepG2_P-H2AX_24hr: Apredica 24-hour HepG2 Assay for H2AX Phosphorylation (AID 2282920); settings: high-content imaging, actives raise or lower the signal
In short: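 High-content imaging of phospho-histone H2A.x immunofluorescence, nuclei counterstained with Hoechst 33342, in fixed HepG2 cells. Compounds ran 0.39–200 uM in duplicate for 24 h, final DMSO 0.5%. Signal change fitted both directions against DMSO.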

[16] = APR_HepG2_StressKinase_72hr: Apredica 72-hour HepG2 Assay for Stress Kinase (AID 2282921); settings: HepG2 stress kinase (phospho-c-Jun) imaging, actives raise or lower the signal
In short: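 Phospho-c-Jun immunofluorescence measured by high-content imaging at 20x, six fields per well; bidirectional curve fitting against DMSO as baseline. Dosing: 0.39–200 uM, 72 h, 0.5% DMSO final.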

[17] = APR_HepG2_StressKinase_24hr: Apredica 24-hour HepG2 Assay for Stress Kinase (AID 2282922); settings: HepG2 stress kinase (phospho-c-Jun) imaging, actives raise or lower the signal
In short: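 Read-out: phospho-c-Jun immunofluorescence (Cy3 secondary) quantified by high-content imaging at 20x, nuclei defined by Hoechst 33342. Human HepG2 liver cells dosed 24 hr, 0.39–200 uM, DMSO 0.5% v/v; gain or loss of signal fitted relative to DMSO.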

[18] = APR_HepG2_MitoMass_72hr: Apredica 72-hour HepG2 Assay for Mitochondrial Mass (AID 2282924); settings: high-content imaging, actives raise or lower the signal;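 further: MitoTracker Red CMXRos stain intensity per cell imaged as mitochondrial mass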
In short: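 Read-out: MitoTracker Red fluorescence intensity from automated imaging (20x, six fields per well) in human HepG2 liver cells. Dosing ran 72 hr, 0.39–200 uM, 0.5% DMSO; bidirectional curve fitting versus DMSO baseline.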

[19] = APR_HepG2_NuclearSize_72hr: Apredica 72-hour HepG2 Assay for Nuclear Size (AID 2282925); settings: high-content imaging, actives raise or lower the signal
In short: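 Read-out: nuclear diameter from Hoechst 33342 images (ArrayScan, 20x, six fields/well), via cell-cycle image analysis. HepG2 were dosed 0.39–200 uM for 72 hr in 0.5% DMSO. Bidirectional fit relative to DMSO.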

[20] = APR_HepG2_p53Act_72hr: Apredica 72-hour HepG2 Assay for p53 Activation (AID 2282923); settings: high-content imaging, actives raise or lower the signal;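 further: average cellular p53 protein immunofluorescence intensity in HepG2 cells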
In short: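 Readout: p53 immunofluorescence quantified by automated high-content imaging at 20x, six fields per well, nuclei located via Hoechst. Dosing ran 72 hr over ten concentrations from 0.39 to 200 uM; bidirectional curve fitting against DMSO baseline.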

Measured: AC50

Cc1cc(Cc2ccc(N)c(C)c2)ccc1N
active: [1] 35.1 µM | [9] 103 µM | [10] 77.8 µM | [18] 67.3 µM
not listed: [20]
inactive: all other assays above

CC(C)(O)c1ccc(CNC(=O)c2cccnc2Oc2ccc(F)cc2)cc1
not listed: [11] | [20]
inactive: all other assays above

Nc1nc(Cl)nc2c1ncn2[C@H]1C[C@H](O)[C@@H](CO)O1
active: [2] 0.0451 µM | [3] 0.0403 µM | [7] 0.243 µM | [8] 0.208 µM | [9] 0.0388 µM | [10] 0.162 µM | [13] 0.089 µM | [15] 0.551 µM
not listed: [11] | [20]
inactive: all other assays above

CO[C@@H]1COCC[C@@H]1N[C@@H]1CC[C@@](C(=O)N2CCc3ncc(C(F)(F)F)cc3C2)(C(C)C)C1
not listed: [20]
inactive: all other assays above

CC(=O)S[C@H](C(=O)N[C@H]1Cc2ccccc2[C@H]2CCC[C@@H](C(=O)O)N2C1=O)C(C)C
not listed: [20]
inactive: all other assays above

CN(C)C(=O)NC1(c2ccccc2)CCN(CC[C@@]2(c3ccc(F)c(F)c3)CN(C(=O)c3ccccc3)CCO2)CC1
active: [5] 101 µM | [7] 97.8 µM | [10] 111 µM | [11] 91.8 µM | [13] 86 µM | [14] 82.9 µM | [16] 104 µM | [20] 97.7 µM
inactive: all other assays above

Oc1ccccc1O
active: [9] 36.4 µM | [10] 36.8 µM | [11] 53.2 µM | [15] 67.9 µM
not listed: [12] | [13] | [14] | [18] | [20]
inactive: all other assays above

OCC(CO)n1cnc(-c2ccc(F)cc2)c1-c1ccnc(Oc2ccccc2)n1
inactive: all assays above

Cc1ccc(C(C)(C)C)c(O)c1
inactive: [1] | [14] | [16] | [17] | [18] | [19]
active: [2] 112 µM | [3] 108 µM | [4] 113 µM | [5] 106 µM | [6] 122 µM | [7] 107 µM | [8] 110 µM | [9] 110 µM | [10] 145 µM | [11] 105 µM | [12] 111 µM | [13] 100 µM | [15] 110 µM

Oc1ccc(O)cc1
active: [7] 51.4 µM | [8] 19 µM | [9] 100 µM | [10] 71.7 µM | [20] 91.9 µM | [18] 46.3 µM | [19] 67.8 µM
not listed: [11]
inactive: all other assays above

CC1=C(C)S(=O)(=O)CCS1(=O)=O
active: [9] 42.8 µM | [10] 37.4 µM | [11] 82.3 µM | [13] 33.1 µM | [18] 35.9 µM
not listed: [20]
inactive: all other assays above

NCCOCCOCCN
active: [1] 0.998 µM | [3] 92.3 µM | [4] 170 µM | [5] 14.3 µM | [6] 107 µM | [7] 45.3 µM | [8] 83.7 µM | [9] 18.6 µM | [10] 16.6 µM | [11] 6.09 µM | [13] 15.8 µM | [14] 96.6 µM | [15] 76.5 µM | [17] 100 µM | [18] 84.5 µM | [19] 3.84 µM
inactive: [2] | [12] | [16]
